Results: the supplement of paper PMC11732987, “Enantioselective OTUD7B fragment discovery through chemoproteomics screening and high-throughput optimisation” (Communications Chemistry, 2025)

What was measured:
Test in all cases: log2 ratio of Biotin-Ahx-Ub-VS probe labelling (fragment/DMSO); higher = less target engagement (more negative = stronger competition), active = hit call of the paper (q ≤ 0.05, log2 ratio ≤ -1)
Settings in all cases: compound concentration: 200 uM; treatment time: 3 h
USP42 = target: T1, USP42 (UniProt Q9H9J4)
T1 sequence (whole entry): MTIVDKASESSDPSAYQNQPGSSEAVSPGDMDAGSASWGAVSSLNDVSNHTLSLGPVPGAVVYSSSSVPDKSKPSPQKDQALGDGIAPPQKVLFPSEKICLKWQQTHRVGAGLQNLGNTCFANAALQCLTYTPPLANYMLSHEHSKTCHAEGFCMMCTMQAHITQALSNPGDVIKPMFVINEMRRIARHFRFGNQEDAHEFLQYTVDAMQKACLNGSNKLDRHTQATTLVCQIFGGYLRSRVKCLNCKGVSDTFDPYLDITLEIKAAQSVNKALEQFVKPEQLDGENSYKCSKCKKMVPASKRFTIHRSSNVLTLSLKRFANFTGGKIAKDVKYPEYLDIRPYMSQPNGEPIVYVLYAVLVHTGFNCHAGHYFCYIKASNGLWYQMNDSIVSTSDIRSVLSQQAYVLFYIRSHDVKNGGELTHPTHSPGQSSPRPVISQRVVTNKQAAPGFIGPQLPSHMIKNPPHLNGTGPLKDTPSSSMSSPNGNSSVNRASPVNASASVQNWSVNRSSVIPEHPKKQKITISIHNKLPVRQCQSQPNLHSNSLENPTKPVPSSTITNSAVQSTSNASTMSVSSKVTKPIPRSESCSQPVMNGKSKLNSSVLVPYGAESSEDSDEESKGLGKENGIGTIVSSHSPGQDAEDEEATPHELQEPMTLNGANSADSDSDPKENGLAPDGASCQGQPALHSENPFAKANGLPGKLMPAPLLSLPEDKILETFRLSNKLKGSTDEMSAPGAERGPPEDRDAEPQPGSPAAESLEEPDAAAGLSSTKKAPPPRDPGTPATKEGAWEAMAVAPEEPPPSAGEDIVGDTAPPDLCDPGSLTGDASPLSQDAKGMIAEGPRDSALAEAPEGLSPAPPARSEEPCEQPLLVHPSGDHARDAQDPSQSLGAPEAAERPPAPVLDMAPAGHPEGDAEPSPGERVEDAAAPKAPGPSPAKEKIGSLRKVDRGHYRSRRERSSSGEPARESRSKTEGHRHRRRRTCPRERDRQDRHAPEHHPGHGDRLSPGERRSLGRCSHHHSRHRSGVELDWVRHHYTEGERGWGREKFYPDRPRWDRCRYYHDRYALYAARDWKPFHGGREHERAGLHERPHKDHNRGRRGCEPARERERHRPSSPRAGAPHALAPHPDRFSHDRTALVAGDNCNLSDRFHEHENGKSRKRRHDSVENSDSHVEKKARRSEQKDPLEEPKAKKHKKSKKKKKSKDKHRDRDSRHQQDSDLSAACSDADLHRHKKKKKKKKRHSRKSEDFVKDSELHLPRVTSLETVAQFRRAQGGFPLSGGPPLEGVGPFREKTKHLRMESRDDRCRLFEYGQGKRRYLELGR
In short: (§1)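 HEK293T lysate (495 µg per sample, in Tris/CHAPS/IGEPAL buffer with protease inhibitors) was exposed in triplicate for 3 h to fragment at 200 µM or to vehicle, then to Biotin-Ahx-Ub-VS at 0.5 µM final for 1 h. Labelled DUBs were enriched on NeutrAvidin, digested with LysC and trypsin, and analysed by diaPASEF LC-MS/MS. Spectronaut label-free quantities were normalised to the global median, and values are average log2 ratios of fragment over vehicle from an unpaired t-test. Only proteins with ≥2 unique peptides were used.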

USP46 = USP46 (UniProt P62068)
Sequence of USP46 (P62068 whole entry): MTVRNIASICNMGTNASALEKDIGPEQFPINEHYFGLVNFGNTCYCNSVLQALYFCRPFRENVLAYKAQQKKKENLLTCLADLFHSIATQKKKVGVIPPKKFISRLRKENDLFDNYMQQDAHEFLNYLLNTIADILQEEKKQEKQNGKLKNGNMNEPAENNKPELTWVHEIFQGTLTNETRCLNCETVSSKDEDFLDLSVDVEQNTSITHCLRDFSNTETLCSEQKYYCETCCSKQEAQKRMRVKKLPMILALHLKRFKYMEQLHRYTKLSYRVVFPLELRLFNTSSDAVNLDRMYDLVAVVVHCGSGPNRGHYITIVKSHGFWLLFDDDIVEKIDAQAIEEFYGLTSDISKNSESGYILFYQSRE
In short: as §1

USP47 = target: T2, USP47 (UniProt Q96K76)
T2 sequence (whole entry): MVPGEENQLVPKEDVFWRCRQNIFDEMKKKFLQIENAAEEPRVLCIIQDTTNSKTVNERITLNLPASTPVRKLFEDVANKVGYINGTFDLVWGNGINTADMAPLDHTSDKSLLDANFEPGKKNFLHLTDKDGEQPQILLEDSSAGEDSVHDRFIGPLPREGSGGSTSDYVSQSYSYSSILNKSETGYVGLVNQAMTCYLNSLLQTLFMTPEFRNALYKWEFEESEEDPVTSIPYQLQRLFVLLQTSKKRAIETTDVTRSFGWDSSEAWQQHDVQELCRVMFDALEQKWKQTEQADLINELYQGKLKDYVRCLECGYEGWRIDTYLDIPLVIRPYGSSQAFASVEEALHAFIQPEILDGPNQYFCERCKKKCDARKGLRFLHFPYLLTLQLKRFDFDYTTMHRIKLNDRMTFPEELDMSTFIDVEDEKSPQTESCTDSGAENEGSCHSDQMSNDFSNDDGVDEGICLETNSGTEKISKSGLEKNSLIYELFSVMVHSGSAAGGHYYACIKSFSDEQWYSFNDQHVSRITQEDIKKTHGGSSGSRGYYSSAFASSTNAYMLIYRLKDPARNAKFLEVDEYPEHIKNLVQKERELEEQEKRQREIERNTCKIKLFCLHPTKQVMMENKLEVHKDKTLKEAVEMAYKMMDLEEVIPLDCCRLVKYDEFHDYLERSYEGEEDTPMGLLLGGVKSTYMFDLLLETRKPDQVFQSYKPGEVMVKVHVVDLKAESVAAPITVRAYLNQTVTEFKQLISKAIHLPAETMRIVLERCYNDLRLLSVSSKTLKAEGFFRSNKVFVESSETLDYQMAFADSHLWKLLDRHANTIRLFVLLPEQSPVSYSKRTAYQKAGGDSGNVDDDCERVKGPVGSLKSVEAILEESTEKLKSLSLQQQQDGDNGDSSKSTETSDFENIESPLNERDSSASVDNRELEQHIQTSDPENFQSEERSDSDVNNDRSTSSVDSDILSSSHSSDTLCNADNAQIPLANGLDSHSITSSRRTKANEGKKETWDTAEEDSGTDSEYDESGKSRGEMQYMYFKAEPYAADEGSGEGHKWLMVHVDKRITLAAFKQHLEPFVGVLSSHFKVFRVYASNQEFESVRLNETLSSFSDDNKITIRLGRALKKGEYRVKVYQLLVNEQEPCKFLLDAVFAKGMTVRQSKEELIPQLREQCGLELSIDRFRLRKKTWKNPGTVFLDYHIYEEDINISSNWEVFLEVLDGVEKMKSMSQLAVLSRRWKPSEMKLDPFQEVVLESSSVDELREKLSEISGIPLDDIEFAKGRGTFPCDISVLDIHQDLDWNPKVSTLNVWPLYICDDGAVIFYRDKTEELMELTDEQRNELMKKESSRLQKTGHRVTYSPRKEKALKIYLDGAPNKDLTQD
In short: as §1

USP48 = target: T3, USP48 (UniProt Q86UV5)
T3 sequence (whole entry): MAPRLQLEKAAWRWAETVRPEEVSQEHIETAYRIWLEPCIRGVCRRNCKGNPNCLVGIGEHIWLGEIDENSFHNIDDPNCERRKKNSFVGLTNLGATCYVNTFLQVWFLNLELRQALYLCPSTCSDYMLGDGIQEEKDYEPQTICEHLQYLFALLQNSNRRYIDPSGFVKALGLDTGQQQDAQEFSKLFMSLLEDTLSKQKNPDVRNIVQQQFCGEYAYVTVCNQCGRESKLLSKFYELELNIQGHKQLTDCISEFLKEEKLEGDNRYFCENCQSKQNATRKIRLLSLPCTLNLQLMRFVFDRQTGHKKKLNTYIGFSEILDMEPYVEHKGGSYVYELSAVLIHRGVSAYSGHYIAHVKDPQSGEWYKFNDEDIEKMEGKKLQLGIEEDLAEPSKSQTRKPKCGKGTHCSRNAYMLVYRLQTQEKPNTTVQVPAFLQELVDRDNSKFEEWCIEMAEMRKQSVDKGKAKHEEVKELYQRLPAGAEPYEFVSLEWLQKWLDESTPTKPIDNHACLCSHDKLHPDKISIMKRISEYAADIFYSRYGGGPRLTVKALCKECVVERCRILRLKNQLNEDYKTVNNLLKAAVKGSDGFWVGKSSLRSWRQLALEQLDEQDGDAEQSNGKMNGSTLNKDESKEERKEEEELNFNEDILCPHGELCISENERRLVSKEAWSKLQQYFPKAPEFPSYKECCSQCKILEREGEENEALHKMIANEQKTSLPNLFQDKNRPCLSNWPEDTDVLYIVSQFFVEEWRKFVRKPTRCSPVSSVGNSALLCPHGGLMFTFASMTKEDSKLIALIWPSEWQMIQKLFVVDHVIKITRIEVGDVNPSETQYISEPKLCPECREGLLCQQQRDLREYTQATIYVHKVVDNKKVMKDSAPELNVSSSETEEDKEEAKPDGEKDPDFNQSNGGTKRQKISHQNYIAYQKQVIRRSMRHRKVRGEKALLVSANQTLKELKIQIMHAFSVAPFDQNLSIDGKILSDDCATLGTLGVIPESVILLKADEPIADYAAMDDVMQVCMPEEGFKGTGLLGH
In short: as §1

USP5 = target: T4, USP5 (UniProt P45974)
T4 sequence (whole entry): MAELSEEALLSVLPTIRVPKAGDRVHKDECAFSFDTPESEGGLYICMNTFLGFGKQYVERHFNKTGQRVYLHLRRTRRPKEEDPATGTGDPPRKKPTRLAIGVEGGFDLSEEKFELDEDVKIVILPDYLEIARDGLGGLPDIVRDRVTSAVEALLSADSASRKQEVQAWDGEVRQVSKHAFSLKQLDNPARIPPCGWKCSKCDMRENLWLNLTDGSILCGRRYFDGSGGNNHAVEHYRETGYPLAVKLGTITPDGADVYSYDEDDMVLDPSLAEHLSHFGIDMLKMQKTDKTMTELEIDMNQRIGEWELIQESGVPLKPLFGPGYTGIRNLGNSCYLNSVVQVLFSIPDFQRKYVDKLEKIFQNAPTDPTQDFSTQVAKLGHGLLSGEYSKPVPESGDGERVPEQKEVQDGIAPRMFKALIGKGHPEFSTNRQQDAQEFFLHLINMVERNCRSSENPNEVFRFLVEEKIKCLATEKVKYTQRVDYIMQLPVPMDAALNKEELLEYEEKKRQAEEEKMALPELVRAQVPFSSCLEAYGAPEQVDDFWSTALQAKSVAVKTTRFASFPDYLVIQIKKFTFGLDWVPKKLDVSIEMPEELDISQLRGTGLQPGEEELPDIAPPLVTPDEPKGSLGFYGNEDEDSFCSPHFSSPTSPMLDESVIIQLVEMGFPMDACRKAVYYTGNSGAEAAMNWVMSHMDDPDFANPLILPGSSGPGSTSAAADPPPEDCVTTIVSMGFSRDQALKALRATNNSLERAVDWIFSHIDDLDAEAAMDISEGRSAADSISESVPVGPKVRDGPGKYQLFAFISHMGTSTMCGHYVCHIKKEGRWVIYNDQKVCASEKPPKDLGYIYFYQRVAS
In short: as §1

USP54 = USP54 (UniProt Q70EL1)
Sequence of USP54 (Q70EL1 whole entry): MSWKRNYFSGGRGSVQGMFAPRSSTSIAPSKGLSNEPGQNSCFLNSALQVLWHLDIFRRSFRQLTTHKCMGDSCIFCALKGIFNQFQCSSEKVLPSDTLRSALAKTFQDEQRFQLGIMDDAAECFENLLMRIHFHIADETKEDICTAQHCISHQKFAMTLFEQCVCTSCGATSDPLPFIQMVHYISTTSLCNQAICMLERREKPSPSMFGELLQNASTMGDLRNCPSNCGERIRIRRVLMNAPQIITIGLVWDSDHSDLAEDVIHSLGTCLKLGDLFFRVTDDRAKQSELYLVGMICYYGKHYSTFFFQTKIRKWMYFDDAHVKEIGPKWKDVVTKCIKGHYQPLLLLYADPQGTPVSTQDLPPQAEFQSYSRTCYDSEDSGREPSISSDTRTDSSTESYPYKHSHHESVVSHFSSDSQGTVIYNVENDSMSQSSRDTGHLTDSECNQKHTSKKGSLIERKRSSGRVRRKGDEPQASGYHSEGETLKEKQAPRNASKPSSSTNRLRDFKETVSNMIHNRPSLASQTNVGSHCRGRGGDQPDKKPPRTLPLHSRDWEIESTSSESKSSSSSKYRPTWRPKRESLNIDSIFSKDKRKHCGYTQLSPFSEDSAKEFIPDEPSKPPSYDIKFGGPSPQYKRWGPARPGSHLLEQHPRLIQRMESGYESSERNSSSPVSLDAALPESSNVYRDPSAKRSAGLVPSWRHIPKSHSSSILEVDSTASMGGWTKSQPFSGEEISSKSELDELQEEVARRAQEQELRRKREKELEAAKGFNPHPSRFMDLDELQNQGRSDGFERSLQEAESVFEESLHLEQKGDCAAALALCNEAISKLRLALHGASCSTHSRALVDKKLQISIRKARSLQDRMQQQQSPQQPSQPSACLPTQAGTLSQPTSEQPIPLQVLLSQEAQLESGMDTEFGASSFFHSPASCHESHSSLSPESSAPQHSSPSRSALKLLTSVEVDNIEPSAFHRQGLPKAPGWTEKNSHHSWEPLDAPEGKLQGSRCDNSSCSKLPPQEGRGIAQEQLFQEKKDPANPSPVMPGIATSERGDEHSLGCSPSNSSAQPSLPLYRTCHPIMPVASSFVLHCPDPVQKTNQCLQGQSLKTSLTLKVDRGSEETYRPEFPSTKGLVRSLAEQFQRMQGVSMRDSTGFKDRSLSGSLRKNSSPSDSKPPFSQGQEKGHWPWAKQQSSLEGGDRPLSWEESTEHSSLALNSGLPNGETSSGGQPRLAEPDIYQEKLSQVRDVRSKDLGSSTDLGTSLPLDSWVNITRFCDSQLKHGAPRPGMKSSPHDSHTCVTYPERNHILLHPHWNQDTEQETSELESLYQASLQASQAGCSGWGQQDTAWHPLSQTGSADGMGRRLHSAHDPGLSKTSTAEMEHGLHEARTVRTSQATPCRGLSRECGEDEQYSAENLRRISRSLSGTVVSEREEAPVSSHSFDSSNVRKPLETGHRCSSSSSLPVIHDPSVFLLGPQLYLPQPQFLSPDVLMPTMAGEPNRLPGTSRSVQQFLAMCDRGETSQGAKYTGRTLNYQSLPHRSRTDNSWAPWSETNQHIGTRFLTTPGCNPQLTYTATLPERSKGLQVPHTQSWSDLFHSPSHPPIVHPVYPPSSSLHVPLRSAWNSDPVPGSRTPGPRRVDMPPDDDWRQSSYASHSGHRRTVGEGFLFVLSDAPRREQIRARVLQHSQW
In short: as §1

USP7 = USP7 (UniProt Q93009)
In short: as §1

USP8 = target: T5, USP8 (UniProt P40818)
T5 sequence (whole entry): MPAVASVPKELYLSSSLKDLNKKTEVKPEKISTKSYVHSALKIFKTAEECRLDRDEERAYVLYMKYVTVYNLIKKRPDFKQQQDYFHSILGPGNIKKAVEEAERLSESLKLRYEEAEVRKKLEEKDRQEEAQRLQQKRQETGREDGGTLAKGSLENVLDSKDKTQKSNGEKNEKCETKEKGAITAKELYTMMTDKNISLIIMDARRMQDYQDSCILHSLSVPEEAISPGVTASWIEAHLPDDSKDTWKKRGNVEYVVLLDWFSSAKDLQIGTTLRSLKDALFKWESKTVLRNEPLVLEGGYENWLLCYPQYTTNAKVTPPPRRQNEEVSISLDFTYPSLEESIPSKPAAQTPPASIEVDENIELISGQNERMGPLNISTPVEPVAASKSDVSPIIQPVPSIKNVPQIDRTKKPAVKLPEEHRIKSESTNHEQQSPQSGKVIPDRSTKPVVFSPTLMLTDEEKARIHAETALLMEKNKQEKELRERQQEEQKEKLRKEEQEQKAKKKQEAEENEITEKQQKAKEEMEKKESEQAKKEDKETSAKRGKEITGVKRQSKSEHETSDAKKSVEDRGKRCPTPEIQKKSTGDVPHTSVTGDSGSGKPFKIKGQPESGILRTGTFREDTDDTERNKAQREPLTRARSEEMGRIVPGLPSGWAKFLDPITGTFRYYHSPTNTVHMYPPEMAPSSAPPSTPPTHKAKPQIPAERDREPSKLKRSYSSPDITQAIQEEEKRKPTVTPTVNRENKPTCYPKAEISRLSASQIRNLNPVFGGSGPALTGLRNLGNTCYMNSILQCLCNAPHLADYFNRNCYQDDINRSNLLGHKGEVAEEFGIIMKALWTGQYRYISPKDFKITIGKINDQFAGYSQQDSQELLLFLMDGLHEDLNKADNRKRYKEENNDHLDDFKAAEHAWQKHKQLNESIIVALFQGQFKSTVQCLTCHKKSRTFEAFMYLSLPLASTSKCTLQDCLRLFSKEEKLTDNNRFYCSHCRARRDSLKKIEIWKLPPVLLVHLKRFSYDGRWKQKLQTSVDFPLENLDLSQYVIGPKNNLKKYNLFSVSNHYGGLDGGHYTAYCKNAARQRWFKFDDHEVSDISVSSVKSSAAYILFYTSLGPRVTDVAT
In short: as §1

USP9X = USP9X (UniProt Q93008)
Sequence of USP9X (Q93008 whole entry): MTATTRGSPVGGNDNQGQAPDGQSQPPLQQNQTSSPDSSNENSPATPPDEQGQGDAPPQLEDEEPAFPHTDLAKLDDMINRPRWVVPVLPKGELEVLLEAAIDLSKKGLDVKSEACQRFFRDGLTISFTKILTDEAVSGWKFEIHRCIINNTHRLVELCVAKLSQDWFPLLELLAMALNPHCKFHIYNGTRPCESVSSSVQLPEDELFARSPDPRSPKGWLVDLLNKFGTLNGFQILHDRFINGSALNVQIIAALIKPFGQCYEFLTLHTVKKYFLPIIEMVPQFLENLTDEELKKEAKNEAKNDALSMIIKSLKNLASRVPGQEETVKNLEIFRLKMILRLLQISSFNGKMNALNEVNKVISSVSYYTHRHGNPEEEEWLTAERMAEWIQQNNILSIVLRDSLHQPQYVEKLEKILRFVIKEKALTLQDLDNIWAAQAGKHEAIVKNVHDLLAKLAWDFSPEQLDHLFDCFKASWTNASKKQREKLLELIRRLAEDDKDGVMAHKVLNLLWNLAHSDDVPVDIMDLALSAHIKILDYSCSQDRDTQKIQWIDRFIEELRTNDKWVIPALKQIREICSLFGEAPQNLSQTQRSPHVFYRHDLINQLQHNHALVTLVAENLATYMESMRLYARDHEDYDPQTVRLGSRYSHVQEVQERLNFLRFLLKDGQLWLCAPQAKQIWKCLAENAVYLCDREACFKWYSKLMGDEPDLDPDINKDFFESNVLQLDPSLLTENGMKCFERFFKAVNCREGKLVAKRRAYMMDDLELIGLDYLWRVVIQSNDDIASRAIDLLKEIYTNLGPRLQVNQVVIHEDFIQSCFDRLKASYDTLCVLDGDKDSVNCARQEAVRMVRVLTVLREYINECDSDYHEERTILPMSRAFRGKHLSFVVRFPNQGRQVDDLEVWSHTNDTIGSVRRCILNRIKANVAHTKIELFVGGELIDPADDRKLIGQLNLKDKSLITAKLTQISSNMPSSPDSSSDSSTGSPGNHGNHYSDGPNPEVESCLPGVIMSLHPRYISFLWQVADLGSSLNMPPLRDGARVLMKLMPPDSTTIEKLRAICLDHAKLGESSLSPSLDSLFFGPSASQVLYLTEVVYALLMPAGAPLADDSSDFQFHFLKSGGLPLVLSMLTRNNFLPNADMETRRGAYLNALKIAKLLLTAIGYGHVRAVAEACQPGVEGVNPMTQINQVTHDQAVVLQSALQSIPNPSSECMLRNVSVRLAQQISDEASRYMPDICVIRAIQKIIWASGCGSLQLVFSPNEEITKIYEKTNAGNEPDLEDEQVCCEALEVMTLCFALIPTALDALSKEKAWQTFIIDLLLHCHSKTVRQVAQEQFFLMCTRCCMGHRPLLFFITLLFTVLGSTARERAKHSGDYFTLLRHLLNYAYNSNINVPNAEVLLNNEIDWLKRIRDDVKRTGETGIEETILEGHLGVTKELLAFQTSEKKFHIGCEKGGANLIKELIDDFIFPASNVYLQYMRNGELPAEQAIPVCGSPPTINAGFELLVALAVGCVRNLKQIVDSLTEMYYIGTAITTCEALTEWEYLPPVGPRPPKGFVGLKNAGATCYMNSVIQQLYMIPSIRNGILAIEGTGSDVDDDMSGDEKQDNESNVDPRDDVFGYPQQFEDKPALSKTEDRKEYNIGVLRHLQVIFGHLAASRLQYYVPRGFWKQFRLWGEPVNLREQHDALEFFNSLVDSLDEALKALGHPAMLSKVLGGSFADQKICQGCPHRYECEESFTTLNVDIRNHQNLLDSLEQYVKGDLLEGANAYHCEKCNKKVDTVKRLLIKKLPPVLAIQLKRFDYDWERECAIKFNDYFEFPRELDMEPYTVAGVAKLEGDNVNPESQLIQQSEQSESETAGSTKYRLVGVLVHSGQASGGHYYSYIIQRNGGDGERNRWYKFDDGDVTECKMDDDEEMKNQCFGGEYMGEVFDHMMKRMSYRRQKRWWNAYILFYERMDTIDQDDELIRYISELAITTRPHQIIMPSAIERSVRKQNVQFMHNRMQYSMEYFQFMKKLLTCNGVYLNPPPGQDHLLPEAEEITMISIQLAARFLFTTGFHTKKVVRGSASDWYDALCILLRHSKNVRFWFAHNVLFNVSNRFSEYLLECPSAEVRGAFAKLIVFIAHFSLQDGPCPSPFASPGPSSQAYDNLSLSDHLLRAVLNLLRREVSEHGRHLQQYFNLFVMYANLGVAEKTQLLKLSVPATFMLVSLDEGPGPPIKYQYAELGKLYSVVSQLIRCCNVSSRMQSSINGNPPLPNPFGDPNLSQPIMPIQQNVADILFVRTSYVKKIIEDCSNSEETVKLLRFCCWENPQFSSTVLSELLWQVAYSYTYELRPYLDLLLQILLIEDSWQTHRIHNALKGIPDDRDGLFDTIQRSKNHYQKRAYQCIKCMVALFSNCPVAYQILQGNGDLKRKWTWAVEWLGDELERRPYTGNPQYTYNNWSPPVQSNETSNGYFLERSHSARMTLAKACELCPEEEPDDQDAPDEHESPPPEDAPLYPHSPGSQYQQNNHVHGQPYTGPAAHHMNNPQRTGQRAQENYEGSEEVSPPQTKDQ
In short: as §1

UniProt O00487 = target: UniProt O00487
Sequence of UniProt O00487 (O00487 whole entry): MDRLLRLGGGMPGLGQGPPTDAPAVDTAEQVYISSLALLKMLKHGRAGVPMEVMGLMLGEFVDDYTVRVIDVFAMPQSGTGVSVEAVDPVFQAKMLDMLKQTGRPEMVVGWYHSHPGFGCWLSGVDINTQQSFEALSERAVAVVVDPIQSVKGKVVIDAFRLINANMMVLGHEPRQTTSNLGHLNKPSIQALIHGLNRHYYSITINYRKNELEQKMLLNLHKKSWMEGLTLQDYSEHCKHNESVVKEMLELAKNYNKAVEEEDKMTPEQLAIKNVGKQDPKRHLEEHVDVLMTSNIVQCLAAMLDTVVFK
In short: as §1

Measured: log2 ratio of Biotin-Ahx-Ub-VS probe labelling

Cc1ccc(C(=O)NCCNC(=O)CCl)cc1
inactive: USP42 -0.216 | USP46 0.0112 | USP47 -0.158 | USP48 -0.318 | USP5 -0.123 | USP54 0.576 | USP7 -0.262 | USP8 -0.271 | USP9X -0.316 | UniProt O00487 -0.0816
